# Test results published in PubChem BioAssay (Tox21).
# Inconclusive results are not listed. A number with no mark means an inactive call. Calls of active or inactive are those of the source. Calls come from the whole dose curve; as a rule, active = well fitted inhibition curve with a large enough effect in the repeat runs; inconclusive = weak or mixed curves; inactive = flat fitted curve, though single readings scatter.
# Target: Voltage-gated inwardly rectifying potassium channel KCNH2 (Homo sapiens) (UniProt Q12809)
# Sequence (Q12809 whole entry, looked up): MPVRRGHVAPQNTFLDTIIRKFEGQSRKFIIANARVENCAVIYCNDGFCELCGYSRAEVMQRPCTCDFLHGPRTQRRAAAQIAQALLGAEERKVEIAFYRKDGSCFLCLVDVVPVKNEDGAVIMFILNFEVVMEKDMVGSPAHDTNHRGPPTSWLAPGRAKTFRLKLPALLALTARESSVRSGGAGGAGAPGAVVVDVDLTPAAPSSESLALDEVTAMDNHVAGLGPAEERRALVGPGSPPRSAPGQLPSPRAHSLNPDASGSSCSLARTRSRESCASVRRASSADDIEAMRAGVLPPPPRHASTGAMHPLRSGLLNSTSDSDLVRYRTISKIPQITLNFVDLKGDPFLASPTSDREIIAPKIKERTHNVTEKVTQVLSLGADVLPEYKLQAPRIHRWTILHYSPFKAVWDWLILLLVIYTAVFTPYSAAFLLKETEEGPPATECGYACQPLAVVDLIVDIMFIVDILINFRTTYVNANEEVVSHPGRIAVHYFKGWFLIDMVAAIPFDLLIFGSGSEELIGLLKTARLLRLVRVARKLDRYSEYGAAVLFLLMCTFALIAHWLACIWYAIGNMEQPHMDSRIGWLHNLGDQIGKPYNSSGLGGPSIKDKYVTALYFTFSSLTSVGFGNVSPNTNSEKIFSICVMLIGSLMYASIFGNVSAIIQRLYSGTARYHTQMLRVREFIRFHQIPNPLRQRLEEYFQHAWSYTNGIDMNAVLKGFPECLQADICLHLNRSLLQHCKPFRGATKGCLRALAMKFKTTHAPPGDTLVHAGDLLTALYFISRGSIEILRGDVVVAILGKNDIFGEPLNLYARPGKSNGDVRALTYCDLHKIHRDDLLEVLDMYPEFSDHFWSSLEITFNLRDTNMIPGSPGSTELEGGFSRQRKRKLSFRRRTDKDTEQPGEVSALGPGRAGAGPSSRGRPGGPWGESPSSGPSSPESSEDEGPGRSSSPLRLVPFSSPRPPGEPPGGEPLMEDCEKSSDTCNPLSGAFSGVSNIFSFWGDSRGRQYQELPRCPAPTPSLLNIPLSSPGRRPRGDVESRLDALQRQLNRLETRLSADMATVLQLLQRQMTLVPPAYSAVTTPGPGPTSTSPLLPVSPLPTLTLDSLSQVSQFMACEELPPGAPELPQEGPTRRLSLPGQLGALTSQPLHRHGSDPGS
# Assay: Human Ether-a-go-go-Related Gene (hERG) channel small molecule antagonists: fluorescence cell-based qHTS assay (AID 1671200); note: nearly all actives have a fitted effect of over 50% in size
# Conditions: hERG-U2OS cells, FluxOR thallium flux fluorescence; series mostly up to 76.8 µM; activity change, negative = inhibition: at the top concentration
# From the text: National Center for Advancing Translational Sciences [NCATS]
# U.S. Environmental Protection Agency [EPA]
# National Institutes of Environmental Health Sciences [NIEHS]
# National Toxicology Program [NTP]
# U.S. Food and Drug Administration [FDA]
# Mutations in the hERG channel cause Long QT (LQT) syndrome. LQT syndrome is a cardiac disorder which can cause ventricle arrhythmia and sudden death. Additionally, compounds which block the hERG channel can cause acquired LQT syndrome. Several FDA approved drugs have been removed from the market due to their hERG blocking activity. A cell-based hERG channel inhibition assay can be used to screen chemical compounds that inhibit hERG channel. This assay measures hERG channel activity using thallium ions as surrogate ions to measure potassium into the cells.
# Tox21 Assay Protocol Summary:
# hERG-U2OS cells were resuspended in culture medium and dispensed into 1536-well, black wall/clear-bottom plates at 1000cells/well/3uL using a Multidrop Combi dispenser (Thermo Fisher, Waltham, MA). After plates were incubated at 37 C overnight, 3 uL of Loading Buffer provided by FluxOR II Potassium Ion Channel Assay kit (Thermo, Carlsbad, CA) was added to each well. The assay plates were then incubated at room temperature in the dark for 1h. […] After the assay plates were incubated at room temperature for 10 min, 1 uL of Stimulus Buffer provided by FluxOR II Potassium Ion Channel Assay kit was added into each well and fluorescence intensity (480nm excitation/540nm emission) was continuously measured for 2 min at 1 second intervals using a Functional Drug Screening System (FDSS) 7000EX kinetic plate reader (Hamamatsu, Japan).
# % is set by controls: 0 for no effect and ±100 for the full control effect; potency is the fitted concentration of half-maximal effect.
Compound,"activity change, negative = inhibition",Potency
CO[C@H]1C=CO[C@@]2(C)Oc3c(C)c(O)c4c(O)c(c5c(c4c3C2=O)=NC2(CCN(CC(C)C)CC2)N=5)NC(=O)/C(C)=C\C=C/[C@H](C)[C@H](O)[C@@H](C)[C@@H](O)[C@@H](C)[C@H](OC(C)=O)[C@@H]1C,-19.1%,–
O=C(CCCN1CCN(c2ccc(F)cc2)CC1)NC1c2ccccc2CSc2ccccc21 (stereo not given),–,1.9 µM (active)
CCCCCCCCCCCC[N+](C)(C)CC(=O)[O-],-3.57%,–
Cc1cnc(C)c(C)n1,0.741%,–
CC(=O)[C@H]1CC[C@H]2[C@@H]3C[C@H](C)C4=CC(=O)CC[C@]4(C)[C@H]3[C@@H](O)C[C@]12C,0.392% [at 35.3 µM],–
CCCCC(=O)O[C@]1(C(=O)CO)CC[C@H]2[C@@H]3CCC4=CC(=O)CC[C@]4(C)[C@H]3[C@@H](O)C[C@@]21C,-4.08% [at 35.3 µM],–
CCCCCCCCCOC(C)=O,0.772%,–
c1cnc2c(n1)CCCC2,7.58%,–
CCCOc1ccc(S(=O)(=O)N2CCN(CC)CC2)cc1-c1nc2c(CC)n(Cc3ccccn3)nc2c(=O)[nH]1,–,21.9 µM (active)
CCOC(=O)CC(=O)C(=O)OCC,–,49 µM (active)
CC(C)(CCl)c1ccccc1,3.12%,–
CC[C@H](NC(=O)c1cc(F)ccc1NS(=O)(=O)c1cccc2cccnc12)c1ccccc1,-17.2%,–
ON(Cc1ccccc1)Cc1ccccc1,1.11%,–
COc1ccccc1N=Nc1c(S(=O)(=O)O)cc2cc(S(=O)(=O)O)cc(NC(C)=O)c2c1O,7.06%,–
CC(C)CCCCCCOC(=O)CCCCC(=O)OCCCCCCC(C)C,1.1%,–
C=C(C)C(=O)OCCOC(=O)CC(C)=O,4.15%,–
CO[C@H]1O[C@H](CO)[C@@H](O)[C@H](O)[C@H]1O,3.33%,–
CC(=O)OCC(=O)[C@@]12OC(C)(C)O[C@@H]1C[C@H]1[C@@H]3C[C@H](F)C4=CC(=O)C=C[C@]4(C)[C@@]3(F)[C@@H](O)C[C@@]12C,-0.0157% [at 35.3 µM],–
CCn1cc(C(=O)O)c(=O)c2cc(F)c(N3CCNCC3)nc21,-6.52% [at 35.3 µM],–
CCCCCCCCCCCCCCC[C@H](O)[C@@H](N)CO,-10.7% [at 35.3 µM],–

Compound,"activity change, negative = inhibition",Potency
c1ccc(COCc2ccccc2)cc1,-1.67%,–
CC(CCc1ccc2c(c1)OCO2)NN (stereo not given),4.47% [at 35.3 µM],–
CN1C(=O)CC(C)(c2ccccc2)C1=O (stereo not given),0.765% [at 35.3 µM],–
CCCCCCCCCCCCCCCCBr,1.22% [at 15.8 µM],–
CCCOCCOCCO,1.72%,–
Cc1ccc(S(=O)(=O)NC2CCCCC2)cc1,2.59%,–
Oc1ccc(Nc2ccccc2)cc1,3.02%,–
CN1CCCN=C1/C=C/c1cccs1,-26.2% [at 35.3 µM],–
COc1ccc([C@@H]2Sc3ccccc3NC(=O)[C@@H]2O)cc1,1.66% [at 35.3 µM],–
OCC1CC=CCC1 (stereo not given),5.79%,–
CCOC(=O)[C@@H](C)Oc1ccc(Oc2nc3ccc(Cl)cc3o2)cc1,–,19.5 µM (active)
CN1CCN(c2c(F)cc3c(=O)c(C(=O)O)cn4c3c2OCN4C)CC1,-1.8% [at 15.8 µM],–
O=Cc1c(Cl)cccc1Cl,-6.91%,–
Cc1ccc(Nc2nccc(N(C)c3ccc4c(C)n(C)nc4c3)n2)cc1S(N)(=O)=O,-23.6% [at 35.3 µM],–
C1COCO1,-0.871%,–
CCCc1c(OCCCOc2ccc(OCC(=O)O)cc2)ccc(C(C)=O)c1O,-4.13%,–
N#C/C(=C1\SCC(c2ccccc2Cl)S1)n1ccnc1 (stereo not given),1.79% [at 35.3 µM],–
COC(=O)c1cc(S(N)(=O)=O)ccc1OC,2.46% [at 35.3 µM],–
CC(=O)Oc1ccc(C(=C2CCCCC2)c2ccc(OC(C)=O)cc2)cc1,-14.6% [at 35.3 µM],–
Nc1ccc(S(=O)(=O)O)cc1,-1.6%,–
